How the values were obtained:
Conditions in all cases: concentration: 1 μM, replicates: in singlicate; n = 1
ERK8 = test system: T1, ERK8
T1 construct: gene MAPK15

ERN1 = test system: ERN1
FAK = test system: T2, FAK
T2 construct: gene PTK2

FER = test system: FER
FES = test system: FES
FGFR1 = test system: FGFR1
FGFR2 = test system: FGFR2
FGFR3 = test system: FGFR3
FGFR4 = test system: FGFR4
FGR = test system: FGR
FLT1 = test system: FLT1
FLT3-autoinhibited = test system: FLT3-autoinhibited
FLT3 = test system: FLT3
FLT4 = test system: FLT4
FRK = test system: FRK
FYN = test system: FYN
GAK = test system: GAK
GCN2(Kin.Dom.2,S808G) = test system: T3, GCN2(Kin.Dom.2,S808G)
T3 construct: gene EIF2AK4

GRK1 = test system: GRK1
GRK2 = test system: T4, GRK2
T4 construct: gene ADRBK1
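Also: KINOMEscan kinase panel screen.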

SMILES	%Inh (ERK8) [%]	%Inh (ERN1) [%]	%Inh (FAK) [%]	%Inh (FER) [%]	%Inh (FES) [%]	%Inh (FGFR1) [%]	%Inh (FGFR2) [%]	%Inh (FGFR3) [%]	%Inh (FGFR4) [%]	%Inh (FGR) [%]	%Inh (FLT1) [%]	%Inh (FLT3-autoinhibited) [%]	%Inh (FLT3) [%]	%Inh (FLT4) [%]	%Inh (FRK) [%]	%Inh (FYN) [%]	%Inh (GAK) [%]	%Inh (GCN2(Kin.Dom.2,S808G)) [%]	%Inh (GRK1) [%]	%Inh (GRK2) [%]
Cn1cncc1C(=O)NC1CCN(c2ccnc(Nc3ccc(F)cc3)n2)C1 (stereo not shown) [GSK1379717]	0	0	0	0	0	0	0	7	1	22	12	1	0	99.1	0	42	0	0	18	0
Cc1ccc(-c2nc(Nc3ccncc3)c3ccccc3n2)s1 [GSK189015]	52	22	27	6	19	15	30	28	5	22	39	17	23	10	7	0	53	13	9	1
Cc1ccc(NC(=O)Nc2ccccc2)cc1-c1ccc(C(=O)Nc2ccncc2)cc1 [GSK1398471]	0	0	0	20	20	0	0	18	13	34	32	0	36	21	61	33	4	50	2	0
CCn1c(-c2ccccc2)nc2cnccc21 [SB-733416]	23	0	2	18	0	18	0	0	23	22	53	0	0	27	27	14	0	0	6	0
O=C(Nc1n[nH]c2nc(-c3cccs3)c(Br)cc12)C1CCCC1 [SB-743341]	61	43	1	20	18	28	0	2	3	23	10	34	39	0	5	6	0	0	26	0
NS(=O)(=O)c1cccc(N/C=C2\C(=O)Nc3ccc(S(=O)(=O)Cc4c(Cl)cccc4Cl)cc32)c1 [GSK398099]	0	7	0	7	1	0	0	7	9	31	12	0	0	0	0	35	18	0	0	0
Cc1ccccc1Cn1ccn2c(=O)cc(N3CCOCC3)nc12 [GSK2269905]	0	0	0	18	9	0	2	0	19	31	10	2	0	0	14	26	1	4	0	0
O=C1NC(=O)C(c2ccc(Cl)cc2)=C1Nc1cccc(Cl)c1 [SB-317651]	10	3	0	0	0	0	0	4	0	0	0	11	0	0	0	0	0	2	11	0
CSc1ccc(-c2nc3n(c2-c2ccncc2)CCC3)cc1 [SKF-105561]	1	0	0	0	28	1	0	0	0	25	7	7	8	0	0	0	10	2	8	0
COC(=O)C(NC(=O)NC1CCN(c2ccnc(Nc3ccc(F)cc3)n2)C1)c1ccccc1 (stereo not shown) [GSK1379712]	0	4	0	19	0	0	0	7	19	8	14	8	0	0	0	31	0	2	0	4
CC(C)c1cc(-c2ccc3c(N)n[nH]c3c2)nc(N)n1 [GSK2250882]	0	4	0	14	19	0	18	9	8	34	4	0	0	0	0	22	13	0	0	0
Nc1nccc(-c2c(-c3ccc(F)cc3)ncn2C2CCN(Cc3ccccc3)CC2)n1 [SB-219980]	0	41	0	0	23	0	0	0	0	18	0	18	0	0	10	0	12	1	27	36
CC[C@@H]1CO[C@H](C(=O)Nc2ccccc2)CN1c1cc(-c2ccc3c(N)n[nH]c3c2)nc(NC)n1 [GSK2376236]	0	19	0	27	9	0	0	41	19	31	28	0	0	20	0	39	26	0	0	0
COc1ccc(Nc2nccc(N3CCC(NC(=O)C(C)c4ccc(Cl)cc4)C3)n2)cc1 (stereo not shown) [GSK1379735]	44	0	0	28	12	8	36	17	3	10	21	5	10	5	0	15	11	9	7	0
COc1cccc(C2=C(Nc3cc(Cl)c(O)c(Cl)c3)C(=O)NC2=O)c1 [SB-390767]	37	17	0	0	0	0	53	41	29	22	20	0	0	10	20	30	100	0	3	0
CN1c2ccc(-c3ccc(C(N)=O)cc3)cc2-c2[nH]ncc2S1(=O)=O	17	0	–	8	11	5	0	0	0	20	5	27	31	0	0	3	6	33	1	0

SMILES	%Inh (ERK8) [%]	%Inh (ERN1) [%]	%Inh (FAK) [%]	%Inh (FER) [%]	%Inh (FES) [%]	%Inh (FGFR1) [%]	%Inh (FGFR2) [%]	%Inh (FGFR3) [%]	%Inh (FGFR4) [%]	%Inh (FGR) [%]	%Inh (FLT1) [%]	%Inh (FLT3-autoinhibited) [%]	%Inh (FLT3) [%]	%Inh (FLT4) [%]	%Inh (FRK) [%]	%Inh (FYN) [%]	%Inh (GAK) [%]	%Inh (GCN2(Kin.Dom.2,S808G)) [%]	%Inh (GRK1) [%]	%Inh (GRK2) [%]
COc1ccc(CSc2nnc(-c3ccc4nccn4c3)o2)cc1C(F)(F)F	39	0	0	4	14	4	4	0	0	19	35	25	15	9	0	0	6	0	5	0
Cl.Cl.Cl.N#Cc1ccc(CCNc2nccc(-c3cccc(CN4CCNCC4)c3)n2)cc1 [GSK2137462]	28	25	56	4	6	0	10	17	22	23	17	0	38	2	4	38	26	11	0	0
CNCc1ccc2nc(NC(=O)c3ccc(C(C)(C)C)cc3)cn2c1	2	9	3	1	1	0	0	6	0	0	27	19	66	29	1	6	5	0	13	39
Cn1cnc2c(N)ncnc21 [SKF-97623]	12	0	0	0	0	0	0	0	0	51	0	100	0	0	0	0	0	27	0	29
COc1cc2ncnc(Nc3cccc(Br)c3)c2cc1OC.Cl [GI230329]	0	2	0	31	0	0	22	11	0	26	21	0	0	0	15	16	87	0	0	36
Fc1ccc(-c2nc3n(c2-c2ccncc2)CCS3)cc1 [GI98581]	0	28	0	13	0	0	0	20	0	21	35	0	0	12	14	22	53	3	0	0
COc1ccc(Nc2nccc(N3CCC(NC(=O)C(C)c4ccc(Cl)cc4)CC3)n2)cc1 (stereo not shown) [GSK1379812]	0	0	0	46	19	0	0	30	4	5	26	0	0	2	0	12	1	0	0	0
Fc1ccc(-c2nn3cccc(F)c3c2-c2ccncc2)cc1 [GW475620]	15	0	1	17	0	23	25	6	0	15	27	2	0	25	14	16	65	0	0	6
CC(=O)c1c(C)c2cnc(Nc3ccc(N4CCNCC4)cn3)nc2n(C2CCCC2)c1=O	17	0	0	4	0	2	0	0	0	20	0	0	0	0	7	0	0	0	10	0
O=c1cc(N2CCOCC2)nc2n(Cc3cccc(Cl)c3Cl)c3ccccc3n12 [GSK2299009]	0	18	0	49	0	31	4	10	21	17	41	9	28	16	0	17	19	0	0	0
CNc1cc(-c2ccc3c(N)n[nH]c3c2)nc(N)n1 [GSK2224810]	0	0	0	19	9	0	0	28	7	24	15	16	0	2	7	20	9	0	6	0
COc1ccc(Nc2nccc(N3CCC(NC(=O)c4cc5ccccc5s4)C3)n2)cc1 (stereo not shown) [GSK1379738]	0	0	0	0	0	0	0	2	4	15	14	0	0	3	0	41	0	0	0	0
COc1ccc(CSc2nnc(-c3ccc4ncsc4c3)o2)cc1C(F)(F)F	57	0	0	0	14	5	0	0	0	27	0	0	0	10	0	0	0	0	0	0
Nc1cccc(-c2ccc3c(N)n[nH]c3c2)n1 [GSK2192730]	0	24	0	0	0	0	0	0	0	10	0	13	0	0	0	29	17	0	21	0
CNc1nc(-c2ccc3c(N)n[nH]c3c2)cc(N2C[C@@H](C(=O)NC3CCCCC3)OC[C@H]2C)n1 [GSK2375584]	0	0	0	34	0	13	27	27	7	17	25	20	0	0	4	6	0	0	12	0
